This is part of a sample that, as a whole, favours compounds with a hit. Of some 83,000 tested, about 20% had one in any assay.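 In brief: 96-well plates, 48 h treatment, single concentration, percent growth endpoint.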 A number with no mark means an inactive call. Calls of active or inactive are those of the source. How the source made its calls: active means growth percent below 10; inactive means the rest.
How the values were obtained:
Assay in all cases: NCI-60 one-dose screen, 48 h (100 = growth as untreated, 0 = no growth, -100 = all killed)
Conditions in all cases: 10 µM unless noted
HCT-15 colon = tested on: HCT-15 colon
HT29 colon = tested on: HT29 colon
SNB-75 CNS = tested on: SNB-75 CNS
SNB-19 CNS = tested on: SNB-19 CNS
U251 CNS = tested on: U251 CNS
PC-3 prostate = tested on: PC-3 prostate
SK-MEL-5 melanoma = tested on: SK-MEL-5 melanoma
UACC-62 melanoma = tested on: UACC-62 melanoma
LOX IMVI melanoma = tested on: LOX IMVI melanoma
SK-MEL-28 melanoma = tested on: SK-MEL-28 melanoma
SK-MEL-2 melanoma = tested on: SK-MEL-2 melanoma
EKVX NSCLC = tested on: EKVX NSCLC
SN12C renal = tested on: SN12C renal
UO-31 renal = tested on: UO-31 renal
TK-10 renal = tested on: TK-10 renal
ACHN renal = tested on: ACHN renal
A498 renal = tested on: A498 renal
CCRF-CEM leukemia = tested on: CCRF-CEM leukemia
MOLT-4 leukemia = tested on: MOLT-4 leukemia
CAKI-1 renal = tested on: CAKI-1 renal

Row | Compound | growth (HCT-15 colon) | growth (HT29 colon) | growth (SNB-75 CNS) [%] | growth (SNB-19 CNS) | growth (U251 CNS) | growth (PC-3 prostate) | growth (SK-MEL-5 melanoma) | growth (UACC-62 melanoma) | growth (LOX IMVI melanoma) | growth (SK-MEL-28 melanoma) | growth (SK-MEL-2 melanoma) | growth (EKVX NSCLC) | growth (SN12C renal) | growth (UO-31 renal) | growth (TK-10 renal) | growth (ACHN renal) | growth (A498 renal) | growth (CCRF-CEM leukemia) | growth (MOLT-4 leukemia) | growth (CAKI-1 renal)
1 | COC(=O)C[Se]C(=O)Cc1c(C)n(C(=O)c2ccc(Cl)cc2)c2ccc(OC)cc12 | 11.5% | 9.65% (active) | 73.5 | 31.7% | 46.2% | 72.7% | 44.9% | 69.6% | -54.9% (active) | 62.8% | 86.8% | 15.1% | 57.1% | 9.87% (active) | 70.6% | 53.2% | 70.6% | 50.1% | 67.1% | –
2 | CCn1c2ccccc2c2cc(-n3nncc3-c3ccccc3)ccc21 | 8.42% (active) | 2.01% (active) | 27.4 | 24.1% | 25.1% | 29.1% | -11.7% (active) | 35.5% | -29.5% (active) | 66.4% | 68.2% | 45.5% | 25.4% | 36.8% | 90.5% | 29.2% | -0.537% (active) | 19.5% | 12.7% | –
3 | N#Cc1cccc(CN2CCC3=C(C2)C(=O)N(Cc2ccc(Cl)cc2)C2=NCCCN23)c1 | 16.6% | 28% | 68 | 21.8% | 23.7% | 24% | 8.1% (active) | 25% | 43.8% | 44.8% | 26.4% | 29% | 22.1% | 37.4% | 60.4% | 38.4% | 15.4% | 37.1% | 48.3% | –
4 | COc1ccc2c(c1)c(CC(=O)[Se]CC(=O)O)c(C)n2C(=O)c1ccc(Cl)cc1 | 93% | 75.5% | 101 | 40.7% | 62% | 93.8% | 56.7% | 63.6% | 72.1% | 90.3% | 102% | 103% | 58.5% | 94.4% | 104% | 103% | 69.3% | 94.6% | 99.8% | –
5 | CC/C(=C/c1cc(OC)ccc1O)c1ccc2cc(OC)ccc2[o+]1 | 23.9% | 15.7% | 48.3 | 47.3% | 66.5% | 40% | 40.7% | 21.4% | 60% | 61.8% | 71.8% | 76.3% | 73.9% | 68.7% | 116% | 58.5% | 29.5% | 39.3% | 53.4% | –
6 | COC(=O)c1[nH]nc2c1C1(C(=O)c3cccc4cccc1c34)C(C#N)=C(N)O2 (stereo unspecified) | 99.4% | 105% | 80.4 | 97.2% | 105% | 83.9% | 98.6% | 91.8% | 97.7% | 112% | 105% | 89.9% | 100% | 73.4% | 122% | 99.6% | 82.1% | – | 111% | 79.7%
7 | C=C(C)[C@@H]1CC[C@]2(COCCCNCCC#N)CC[C@]3(C)[C@H](CC[C@@H]4[C@@]5(C)CC[C@H](OCCCNCCC#N)C(C)(C)[C@@H]5CC[C@]43C)[C@@H]12 | 47% | 49.9% | 54.4 | 83.5% | 70.9% | 42.5% | 15% | 69.1% | -1.84% (active) | 90.5% | 93.7% | 36.1% | 52% | 41.3% | 74.9% | 65.3% | 43.3% | – | 28.2% | 34.8%
8 | Cc1ccc(NC(=O)CNc2cc(C(N)=O)cc(F)c2C)c(Cl)c1 | 103% | 114% | 48.4 | 101% | 106% | 85.7% | 97.1% | 81.5% | 94.1% | 99.5% | 101% | 47.5% | 77.1% | 50.4% | 102% | 88.9% | 39% | – | 90.5% | 62.6%
9 | COc1ccc(Oc2ccc(/C=N/NC(=O)CSc3nc4ccccc4c(=O)n3-c3ccc(Cl)cc3)cc2)cc1 | 56% | 16.1% | 41.6 | 61.5% | 36.5% | 63.7% | 78% | 61.9% | 14.7% | 89.3% | 97.6% | 69.4% | 52.7% | 47.7% | 96.5% | 7.83% (active) | 72.9% | 63.5% | 61.7% | –
10 | COc1ccc(COc2ccc(/C=C3\C(=O)Nc4ccccc43)cc2OC)cc1 | 105% | 108% | 97.4 | 97.3% | 109% | 95.8% | 108% | 96.7% | 96.6% | 107% | 108% | 99.8% | 99.6% | 80.4% | 113% | 92.4% | 110% | 104% | 102% | –
11 | O=C(CNc1nc(-c2cccc([N+](=O)[O-])c2)cs1)Nc1cccc([N+](=O)[O-])c1 | 3.96% (active) | -34.9% (active) | 52.9 | -12.3% (active) | -14.8% (active) | -37.8% (active) | -84.5% (active) | -62.6% (active) | -74.3% (active) | -24.3% (active) | 9.35% (active) | 52.9% | -4.54% (active) | -79.3% (active) | -13.6% (active) | -20.1% (active) | -77.4% (active) | – | 6.77% (active) | -10.3% (active)
12 | O=C(NNc1nc2cc(F)cc(F)c2n2cccc12)c1cnccn1 | 24.8% | 26.2% | 49.2 | 25% | 16.2% | 24.1% | 14.2% | 5.21% (active) | 5.06% (active) | 25.8% | 32.6% | 8.74% (active) | 25.5% | 18.1% | 21.9% | 14.5% | 11.1% | 10.6% | 1.8% (active) | –
13 | COc1cccc(/C=C(/C)c2ccc3cccc(OC)c3[o+]2)c1O | 98% | 114% | 92.4 | 95.6% | 108% | 87.3% | 102% | 80.3% | 127% | 98.9% | 106% | 89.6% | 97.3% | 88.8% | 116% | 95.4% | 84% | 104% | 92% | –
14 | O=C(NNc1nc2cc(F)ccc2n2c(CO)ccc12)c1cnccn1 | 22.9% | 22% | 42.9 | 21.8% | 16.5% | 23.6% | 6.38% (active) | -14.8% (active) | 1.5% (active) | 25.1% | 21.7% | 4.53% (active) | 21.5% | 8.71% (active) | 21% | 10.2% | 8.46% (active) | 7.36% (active) | 2.51% (active) | –
